Experimental data reported in PubChem BioAssay AID1508600 (Functional Genomics Laboratory (NCATS/FGL), 2020).
In all, about 53,000 sequences went through this assay and about 3,700 (7%) were called active. Only a selection was taken, and actives are over-represented in it overall. Values without a mark were called inactive.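 How the source made its calls: active means gene knockdowns whose robust z-score for IL-1 alpha signal is at least 2 or at most -2, so actives lie on both sides; inactive means the rest.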

assay: Components of the Cytosolic LPS Sensing Pathway: Gene Identification via Genome-wide siRNA Screen; settings: RAW264.7 macrophages, IL-1a HTRF, actives lie on both sides, screened at 100 nM (by protocol), cells primed 5 h with Pam3CSK4 first;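 further: robust z of the log signal after scaling to non-targeting control siRNA wells of the plate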
Summary of the method: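 Knockdown: 100 nM siRNA, 48h, RAW264.7. Stimulation: Pam3CSK4 5 h, then LipidA via TransIT-TKO 24 h. Output: supernatant IL-1a HTRF, negative-control-normalized, log robust z-score; viability by CellTiter-Glo.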

Which z-score does the source give for GGCGGUGAUCCAGGGUUUATT against Klc2 here?
Its z-score is 2.62 (active).

With GGCUCAAAGUCCUCAGAGCTT against Atp6v1e1 as the sequence, how does the z-score read?
Its z-score is -2.15 (active).

With GGGCAAUGGAAGAAUUCCUTT against BC030500 as the sequence, how does the z-score read?
Its z-score is -1.69.

For CCAAAAAAUCCUAUACUCUTT against Cdh8, which z-score is on record?
The z-score was 1.42.

Which z-score does the source give for GGUGUCUACUCUGAGUUGCTT against Pan2 here?
The z-score was 1.94.

Which z-score does the source give for GGUGUUUGAGUCAACAGACTT against Oard1 here?
The z-score was -2.1 (active).

For GCUUCCCGCUAUGAGUUCATT against Shisa7, which z-score is on record?
Its z-score is 2.24 (active).

Which z-score does the source give for GGAUGUGUCAGGAAAAUAGTT against Ctsm here?
The z-score was -0.176.

With GGCCAUAUGUCAAGAAGUUTT against Svs4 as the sequence, how does the z-score read?
The z-score was -1.24.

Which z-score does the source give for GGACAGGAUCAGAGAAAGATT against Zbtb7c here?
The z-score was -2.15 (active).

For GGAUACAAUCAUCGCCAUCTT against Olfr101, which z-score is on record?
Its z-score is 1.3.

Which z-score does the source give for GGUGUGGACUAUGAUACCATT against Anxa9 here?
Its z-score is 0.984.

With GGCACUGUUCUCAUCUGUGTT against Olfr736 as the sequence, how does the z-score read?
Its z-score is -2.41 (active).

Which z-score does the source give for GGGAUGGAGAAUCAAGAUATT against Tmem117 here?
The z-score was -1.9.

With GGCUUUCAUGUGCCGUUUUTT against Gstm5 as the sequence, how does the z-score read?
The z-score was 2.39 (active).

Which z-score does the source give for GGAGUUUGGAAUAAAAAGGTT against Flt3 here?
Its z-score is -0.173.

For CCUAAAGAAGGUCUAUGCCTT against Tmbim6, which z-score is on record?
Its z-score is -0.0538.

With GGUGUGUGGUUUUUAAUAATT against Abhd3 as the sequence, how does the z-score read?
The z-score was -0.692.

For CCAUUGCAUGCAAUGACUATT against S100a10, which z-score is on record?
Its z-score is -1.25.

For GGACUUUGUCAACCAUGUCTT against Fbxl5, which z-score is on record?
The z-score was -0.0144.

Which z-score does the source give for GGAAUCUCGGAGGAAAACUTT against Hyou1 here?
Its z-score is 1.99.

Which z-score does the source give for CCUCUGCUUUGUUACUUCCTT against Olfr1431 here?
Its z-score is -0.287.

Which z-score does the source give for GCCUGACAAUAGUCAUUUCTT against Olfr985 here?
Its z-score is -2.03 (active).

With GGACUUAUUAUGUGAGUGUTT against Ncbp2 as the sequence, how does the z-score read?
The z-score was 0.555.

With GCCAAAUGAACUAGCAAUATT against Golm1 as the sequence, how does the z-score read?
Its z-score is 0.0585.

Which z-score does the source give for GGAAUUCAAGGGCUCCACATT against Grip1 here?
Its z-score is 0.378.

For GGUUACAUAUCAGUUGAAATT against Slc35a3, which z-score is on record?
Its z-score is 0.032.

Which z-score does the source give for GCGAGGUGAAAAGCUUCUGTT against Sobp here?
Its z-score is -0.433.

Which z-score does the source give for GCCCAUUGUAAUAAAAGCCTT against Dnali1 here?
Its z-score is -0.582.

For UGCUGUGGUCACUCCCAUGTT against Olfr457, which z-score is on record?
The z-score was -2.04 (active).

With GCAAUUAGUAACUGAGAAUTT against Dpp10 as the sequence, how does the z-score read?
Its z-score is 0.0628.

With GGAAAGUGUUUUCUCAUGATT against Klf9 as the sequence, how does the z-score read?
The z-score was -0.23.

With GGAAAUCAAGCUGAAGUUATT against Eqtn as the sequence, how does the z-score read?
Its z-score is 0.231.

With GGAGAGAUGCCUUUUAAGUTT against Zfp954 as the sequence, how does the z-score read?
Its z-score is -0.252.

For CCCUUCUCACUAACAUACATT against Dach1, which z-score is on record?
Its z-score is 1.18.

With GGCCCUUACAGAGUCUGGATT against B930095G15Rik as the sequence, how does the z-score read?
The z-score was 0.833.

With GGUACAACUGCUCAUUUUUTT against Rhbdd1 as the sequence, how does the z-score read?
The z-score was -0.0082.

Which z-score does the source give for GGAUUCCUGUUAAAAGUCUTT against Azin1 here?
The z-score was -0.152.

With GGAAAUGCGUCAAAAGACUTT against H2az1 as the sequence, how does the z-score read?
The z-score was 0.04.

Which z-score does the source give for GGAAUGCUUAGUGAAAUUUTT against Ahctf1 here?
The z-score was 0.481.

With AAAAAACAGCACCCUGAUGTT against Olfr204 as the sequence, how does the z-score read?
The z-score was 1.1.

For GCCCUUACUUAGGUCUAGGTT against Kctd12, which z-score is on record?
Its z-score is -0.522.

With GAAGGACACCCUUAUAUUUTT against Olfr1216 as the sequence, how does the z-score read?
Its z-score is 0.892.

For GGCUGUUUUUACCCUACUUTT against Vmn1r72, which z-score is on record?
The z-score was -0.441.

Which z-score does the source give for GCCUUGGACAAAAACACUATT against Ryk here?
The z-score was -0.917.

For GGCAGCUUUCCUAUUGAAUTT against Tex19.1, which z-score is on record?
The z-score was 0.233.

For GGUACUUUUACUCCCGAAGTT against Lgals3bp, which z-score is on record?
Its z-score is -2.05 (active).

With GGACCAGAUUGCUAAUGAGTT against Fam13a as the sequence, how does the z-score read?
The z-score was -0.0932.

Which z-score does the source give for GGACCAGUUUGAGUAUGAGTT against Tmem11 here?
Its z-score is -1.58.

With GAGCAUCCGCUACUUGGUATT against Nmnat1 as the sequence, how does the z-score read?
The z-score was 0.0484.

For GGCACAUCUCCCUAACACUTT against Mvb12b, which z-score is on record?
Its z-score is -2.02 (active).

For GCCUGUCCACAUCACUGUATT against Tmem171, which z-score is on record?
The z-score was -0.16.

Which z-score does the source give for CCACCUGUGCUACCACUUATT against Rexo4 here?
Its z-score is -2.34 (active).

For GGAUCAGACUGUACGAGAGTT against Crygd, which z-score is on record?
The z-score was -1.11.

Which z-score does the source give for CGACCUGUGGGAAGAUAUUTT against Apoa5 here?
Its z-score is -0.992.

For GCUCCACAAGAUGUAAAGGTT against Il21, which z-score is on record?
Its z-score is 0.11.

Which z-score does the source give for GGCACAUUAGUAGAACACATT against Sorcs2 here?
Its z-score is -0.243.

For GCAUUAUGUCAGUAGCUCATT against Snrpb, which z-score is on record?
Its z-score is -3.47 (active).

Which z-score does the source give for GGACGGUAGCCAUAUUAAUTT against Spink2 here?
The z-score was -0.385.

Which z-score does the source give for GCCAUACUUCCCUACAAAATT against Kctd19 here?
The z-score was 0.233.

With CCAAAGAGCGCAUGGCUCATT against Epn2 as the sequence, how does the z-score read?
Its z-score is -0.782.

With GGACCAUCCUACAUCGGUCTT against Fpgs as the sequence, how does the z-score read?
The z-score was 1.02.

Which z-score does the source give for GCUUGUAAAUGGAACGACATT against 0610012G03Rik here?
Its z-score is -0.69.

Which z-score does the source give for GACUACAAAGGAGAGCAAATT against Igfbp6 here?
The z-score was 2.07 (active).

With GCAUUUCUACUGGAUUGUGTT against Luc7l2 as the sequence, how does the z-score read?
Its z-score is 0.0609.

Which z-score does the source give for GGAAGAAAAACAGAGGAGATT against Cts7 here?
The z-score was -0.877.

For GCAAAUGCGACUUUACACATT against Top1, which z-score is on record?
Its z-score is 2.56 (active).

For GGUAGUAGGAGGAAUGACGTT against Ccdc93, which z-score is on record?
Its z-score is -0.353.

With CCAGAAGCCAUUAACUAUGTT against Lck as the sequence, how does the z-score read?
Its z-score is -0.479.
